Test results from PubChem BioAssay (NCATS).
Inconclusive results are not listed. Calls of active or inactive are those of the source. Unless noted, the call rests on the fitted dose curve; in most records, active means well fitted curve in the direction sought with a large enough effect; inconclusive means small, poorly fitted or top-dose-only effect, or another doubt; inactive means no such curve, though single readings can be large; an effect the other way counts as inactive or inconclusive.

Legend:
[1] = HPAF-II 24hr Apoptosis Induction qHTS against the NCATS CANVASS Library (AID 1347356)
Method in brief: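 Caspase-Glo 3/7 luminescence, read after 15 min room-temperature development, measures apoptosis in HPAF-II cells treated 24 h at 37 degrees C with an 11-point concentration series; 500 cells/well; doxorubicin control.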

[2] = HPAF-II 12hr Apoptosis Induction qHTS against the NCATS CANVASS Library (AID 1347358)
Method in brief: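 Caspase-3/7 activation by DEVD-substrate luminescence (Caspase-Glo 3/7, 15 min, room temperature) after a 12-hour compound exposure in 11 concentrations, of HPAF-II pancreatic cells seeded at 500/well in DMEM with 10% FBS.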

[3] = HEK293 24hr Apoptosis Induction qHTS against the NCATS CANVASS Library (AID 1347359)
Method in brief: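 HEK293 cells (500/well, DMEM + 10% FBS) were exposed to compounds in an 11-point series for 24 hours at 37 degrees C, then caspase-3/7 activity was read by Caspase-Glo DEVD luciferase luminescence after 15 min.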

[4] = HEK293 12hr Apoptosis Induction qHTS against the NCATS CANVASS Library (AID 1347361)
Method in brief: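 Cells are seeded, dosed with an 11-point compound series and incubated 12 hours. Caspase-3/7 activity is detected by luminescent DEVD-substrate reagent after 15 minutes at room temperature.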

[5] = system: NAD(P)H diaphorase (Clostridium kluyveri); test: Diaphorse counterscreen qHTS: Assay Interference Panel against the NCATS CANVASS Library (AID 1347362)
Method in brief: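 Clostridium kluyveri diaphorase in PBS with 0.01% Tween-20 was preincubated 15 min at room temperature in the dark with compounds (11-point series). Resorufin fluorescence (ex 525/20, em 598/25) was read 5 min after adding resazurin/NADH.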

[6] = target: Luciferin 4-monooxygenase (Photinus pyralis) (UniProt P08659); test: Firefly luciferase counterscreen qHTS: Assay Interference Panel against the NCATS CANVASS Library (AID 1347363)
Method in brief: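 Purified P. pyralis luciferase was added to compounds (11-point series) preincubated 15 min at room temperature with substrate containing 0.013 mM D-luciferin and 0.013 mM ATP; luminescence was read after 5 min.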

[7] = KB-8-5-11 Cancer Cell Toxicity qHTS against the NCATS CANVASS Library (AID 1347364)
Method in brief: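 Viability read as CellTiter-Glo luminescence after 72 h at 37 °C, 5% CO2. 11-point compound series on 500 KB-8-5-11 cells/well in DMEM/10% FBS. Follow-up plating included 1 uM tariquidar in the medium.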

[8] = KB-3-1 Cancer Cell Toxicity qHTS against the NCATS CANVASS Library (AID 1347366)
Method in brief: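 Luminescence from CellTiter-Glo (10 min, room temperature) measured KB-3-1 viability after 72 hr compound exposure at 37C. Cells were seeded at 500/well and tested in an 11-point series.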

[9] = qHTS for ATAD5 Agonist screened against the NCATS CANVASS Library (AID 1347367)
Method in brief: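 HEK293T-ATAD5 luc reporter; 2000 cells/well; 5hr settle; cpd 11-pt qHTS; 16hr 37C 5% CO2 dark; viability by CellTiter-Fluor (AFC fluorescence); then luciferase luminescence, 30min RT.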

[10] = MCF7 Cancer Cell Toxicity qHTS against the NCATS CANVASS Library (AID 1347369)
Method in brief: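 Cells seeded at 500/well, then compound pinned. Plates incubated 72 hr at 37C, 5% CO2. CellTiterGlo added; luminescence read.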

[11] = qHTS for ATAD5 Antagonist screened against the NCATS CANVASS Library (AID 1347370)
Method in brief: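 Compounds (11-point) co-dosed with 10 µM 5-FUrd for 16 h at 37 °C onto HEK293T-ATAD5 luciferase reporter cells. Viability measured by CellTiter-Fluor fluorescence, then ATAD5 reporter signal by luminescence.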

[12] = J3T Cancer Cell Toxicity qHTS against the NCATS CANVASS Library (AID 1347371)
Method in brief: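 Cytotoxicity read as CellTiterGlo ATP luminescence after 72 h incubation (37C, 5% CO2) of J3T canine glioma cells (500/well) with an 11-point compound series.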

[13] = target: Nuclear receptor subfamily 1 group I member 3 (Homo sapiens) (UniProt Q14994); test: qHTS for Constitutive Androstane Receptor (CAR) Antagonist screened against the NCATS CANVASS Library (AID 1347372)
Method in brief: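 Cells were seeded and left 4hr to attach, then received compound at 11 concentrations and 50 nM CITCO. Following 24hr incubation, fluorescence viability and luciferase luminescence were read sequentially.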

[14] = target: Nuclear receptor subfamily 1 group I member 3 (Homo sapiens) (UniProt Q14994); test: qHTS for Constitutive Androstane Receptor (CAR) Agonist screened against the NCATS CANVASS Library (AID 1347373)
Method in brief: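 Agonist mode with 1.5uM PK11195 present: compounds for 24hr on HepG2-hCAR-CYP2B6 cells. CellTiter-Fluor fluorescence (ex 405, em 540 nm) gives viability; ONE-Glo luminescence reports CAR activation.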

[15] = qHTS for Hypoxia signaling pathway (HIF-1) agonists against the NCATS CANVASS Library (AID 1347375)
Method in brief: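 Beta-lactamase reporter under HRE control in ME-180 cells; compounds (11-point qHTS series) added after 5 hrs plating, then 17 hrs at 37C. FRET substrate read after 2 hr; same-well CellTiter-Glo luminescence gave viability and normalization.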

[16] = 10-beta competent E. coli microbial cell viability qHTS against the NCATS CANVASS Library (AID 1347376)
Method in brief: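 Read-out: BacTiter-Glo ATP luminescence, taken 20 min after reagent addition. Beforehand, 10-beta competent E. coli at 0.2 OD had been incubated overnight at 37C with compounds at 11 concentrations.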

[17] = qHTS for H2AX Agonists against the NCATS CANVASS Library (AID 1347378)
Method in brief: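 CHO-K1, 1000 cells/well, o/n 37C; cpd several conc, 3 hr 37C, 0.76% DMSO; lyse 30 min RT; cryptate anti-pH2AX(S139) + d2 anti-H2AX, 24 hr RT; HTRF 665/620.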

[18] = Inflammasome Signaling qHTS Counterscreen: IL-1-beta AlphaLISA counterscreen against the NCATS CANVASS Library (AID 1347381)
Method in brief: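 Purified IL-1-beta (4 pg/well) + compound, 11-pt conc. series; acceptor beads 6 ug/mL + biotin-Ab 0.6 nM final, 1 h RT; SA-donor 24 ug/ml final, 30 min dark RT; read ex 680/em 615.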

[19] = Cytotoxicity qHTS for assessment of Hepg2 cells membrane integrity screened against the NCATS CANVASS Library (AID 1347387)
Method in brief: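 Membrane damage quantified as fluorescent LDH-release signal (ex 560, em 590 nm) in HepG2 cells treated 5 hr at 37C. qHTS format, 11 concentrations spanning 0.59 nM - 46 uM final, cells plated at 2000 per well the night before.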

[20] = qHTS assay for small molecule disruptors of mitochondrial membrane potential screened against the NCATS CANVASS Library (AID 1347389)
Method in brief: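 Mitochondrial membrane potential in HepG2: 1 h compound treatment (11-point concentration series), 30 min m-MPI dye at 37C, then dual fluorescence of J-aggregates (ex 540/em 590) and monomers (ex 490/em 535); lower red/green ratio indicates depolarization.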

[21] = qHTS for activators of dead-cell proteases activity screened against the NCATS CANVASS Library (AID 1347392)
Method in brief: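 Cytotoxicity in HepG2 cells was assessed by released protease cleaving AAF-aminoluciferin, with luminescence as signal. Exposure lasted 5 h at 37C across an 11-point series.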

[22] = qHTS for inhibitors of ER calcium dysfunction: SERCaMP assay screened against the NCATS CANVASS Library (AID 1347393)
Method in brief: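 qHTS in SH-SY5Y reporter cells: 16 h compound pretreatment, 4 h thapsigargin, then secreted Gaussia luciferase measured by luminescence.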

[23] = qHTS for inhibitors of Wild type Zika virus screened against the NCATS CANVASS Library (AID 1347396)
Method in brief: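 Vero 766 cells, 1000/well, o/n attach; cpds pin-transferred (11-pt qHTS); WT Zika added; 72 h, 37C, 5% CO2; CellTiter Glo lumi. Uninfected + vehicle = 100% inhibition.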

[24] = qHTS for inhibitors of Rabies Virus screened against the NCATS CANVASS Library (AID 1347402; calls by dose curve)
[25] = Primary qHTS for small molecule stabilizers of the endoplasmic reticulum resident proteome: Secreted ER Calcium Modulated Protein (SERCaMP) assay (AID 1508630)
Method in brief: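 The SH-SY5Y reporter protocol was run at 3 concentrations up to 38.3 uM (primary) or 11 concentrations (follow-up): 16 h compound, 100 nM thapsigargin for 4 h, then extracellular luciferase luminescence.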

Measured: Potency

Chain of Nuclear receptor subfamily 1 group I member 3 (Homo sapiens) (Q14994 whole entry, looked up): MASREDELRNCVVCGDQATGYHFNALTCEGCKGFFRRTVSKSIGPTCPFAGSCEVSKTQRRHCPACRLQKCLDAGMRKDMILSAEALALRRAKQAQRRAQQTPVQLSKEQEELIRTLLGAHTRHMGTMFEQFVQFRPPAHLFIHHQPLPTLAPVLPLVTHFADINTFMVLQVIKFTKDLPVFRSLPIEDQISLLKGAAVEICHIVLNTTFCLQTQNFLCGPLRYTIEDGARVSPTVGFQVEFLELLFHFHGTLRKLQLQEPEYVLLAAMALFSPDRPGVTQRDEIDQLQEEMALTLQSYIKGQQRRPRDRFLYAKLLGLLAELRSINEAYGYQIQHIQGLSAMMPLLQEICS
Chain of Luciferin 4-monooxygenase (Photinus pyralis) (P08659 whole entry, looked up): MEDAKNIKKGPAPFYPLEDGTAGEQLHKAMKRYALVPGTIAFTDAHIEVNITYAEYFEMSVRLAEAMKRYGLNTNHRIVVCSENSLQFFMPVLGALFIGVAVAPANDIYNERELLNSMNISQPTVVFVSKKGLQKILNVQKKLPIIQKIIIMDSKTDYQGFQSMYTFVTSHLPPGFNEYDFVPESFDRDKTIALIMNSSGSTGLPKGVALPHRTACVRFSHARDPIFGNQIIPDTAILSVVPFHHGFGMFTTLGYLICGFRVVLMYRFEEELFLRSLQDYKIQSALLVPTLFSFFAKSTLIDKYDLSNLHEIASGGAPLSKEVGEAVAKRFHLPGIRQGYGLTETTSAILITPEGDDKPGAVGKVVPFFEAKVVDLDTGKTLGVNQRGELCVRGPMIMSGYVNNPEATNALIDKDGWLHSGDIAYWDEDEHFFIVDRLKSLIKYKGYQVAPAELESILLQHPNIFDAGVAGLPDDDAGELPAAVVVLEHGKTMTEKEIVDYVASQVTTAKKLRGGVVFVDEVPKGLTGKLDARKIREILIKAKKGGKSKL

COc1ccc2c3c([nH]c2c1)C(C)=NCC3
active: [11] 16.6 µM | [15] 13.3 µM | [22] 27.2 µM
inactive: all other assays above
